Entries with a potency or affinity are not part of this list.
Target: Protein S100-A4 (Homo sapiens) (UniProt P26447)
Experiment: S100A4-myosin IIA binding inhibitor potency, dose response, biochemical, fluorescence polarization, cherry-picked hits (AID 687001);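 note: 0% = DMSO neutral control wells and -100% = TFP positive control wells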
Details: FP, S100A4/TAMRA-myosin IIA peptide binding; series mostly up to 11 µM; activity change, negative = inhibition: at the top concentration;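 active = signal-lowering compounds whose fitted half-maximal concentration is at or below twice the top tested dose in every run; inconclusive = runs disagree, flat 30 to 70% inhibition, or poor curve fit; inactive = the rest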

Sequence of Protein S100-A4 (Homo sapiens) (P26447 whole entry, looked up): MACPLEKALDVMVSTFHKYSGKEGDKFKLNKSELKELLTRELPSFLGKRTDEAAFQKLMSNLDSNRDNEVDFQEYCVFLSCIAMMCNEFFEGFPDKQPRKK

Activity change, negative = inhibition, inactive:
COc1ccc(NC(=O)N(C)C[C@H]2OCCCC[C@@H](C)Oc3ccc(NC(=O)NC4CCCCC4)cc3C(=O)N([C@H](C)CO)C[C@@H]2C)cc1 9.67% [at 10 µM]
CCC1(c2ccc(F)cc2)NC(=O)N(CC(=O)N2CCc3ccccc3C2)C1=O (stereo not given) 1.7%
O=C(CN1C(=O)/C(=C/c2ccccc2Cl)SC1=S)NC1C=CS(=O)(=O)C1 (stereo not given) 17.7%
O=C(C[C@H]1CC[C@@H]2[C@H](COC[C@@H](O)CN2C(=O)Cc2ccccc2)O1)NC1CCCC1 17.1% [at 10 µM]
Cc1ccc(S(C)(=O)=O)cc1C(=O)OCC(=O)N(Cc1ccccc1)Cc1ccccc1 -0.758%
CC(NC(=O)c1ccccc1F)c1nnc(SCC(=O)Nc2nnc(C3CC3)s2)n1C (stereo not given) 9.61%
Cc1ccc(CCNC(=O)c2ccc(CS(=O)(=O)c3ccccc3C)o2)cc1 1.67%
CCC(=O)N1[C@@H]2c3ccc(-c4ccncc4)c(=O)n3C[C@H]1[C@H](CO)[C@H]2C(=O)NC1Cc2ccccc2C1 0.367%
CN(CC1CCCN(CCc2ccc(Cl)cc2)C1)C(=O)CC(F)(F)F (stereo not given) -1.92%
O=C(NCCCc1ccccc1)c1cccc(NC(=O)C2CCC2)c1 -3.35%
O=C1NC(Cc2ccc(Cl)cc2)COCc2cnnn2CCC1c1ccccc1 (stereo not given) 0.418%
O=C(NCCCN1CCC(Cc2ccccc2)CC1)C1CCC(=O)N1C1CCCC1 (stereo not given) 56.5%
CC1=CC(C)(C)NC(=S)N1C(C)c1ccccc1 (stereo not given) -1.25%
CSCCC(NC(=O)c1ccccc1Cl)C(=O)NCC(c1cccs1)N(C)C (stereo not given) -5.64%
O=C(COC(=O)C12CC3CC(CC(Br)(C3)C1)C2)Nc1c(F)cccc1F -1.4%
C=C1CCN([C@@H](Cc2ccccc2)C(=O)NC2CCN(Cc3ccccc3)CC2)S(=O)(=O)c2ccccc21 -0.361%
COc1ccc(C)cc1NC(=O)CN1CCN(c2ccccn2)CC1 -3.87%
CCOc1ccc(S(=O)(=O)N2CCCC(C(=O)NCC3CCCO3)C2)cc1Cl (stereo not given) -4.41%
COc1ccc(-c2cnc(SCCNC(=O)c3ccc4c(c3)OCO4)[nH]2)cc1 -1.83%
CO[C@H]1CN(C)C(=O)c2cc(NC(=O)Nc3ccc(C(F)(F)F)cc3)ccc2OC[C@H](C)NC[C@H]1C 2.47%
Cc1c(C(=O)OCC(=O)N(C)CC(=O)Nc2ccc(F)cc2)oc2ccccc12 5.97%
CN1c2ccc(C3=CCCCC3)cc2[C@@H]2[C@@H](CCN2C(=O)C2CC2)[C@H]1CO -0.905% [at 10 µM]
O=S(=O)(c1ccc2c(c1)CCCN2)N1CCCC2CCCCC21 (stereo not given) 3.23%
Cc1ccc(S(=O)(=O)Nc2ccc3c(c2)C(=O)N([C@@H](C)CO)C[C@@H](C)[C@@H](CN(C)CC2CC2)OCCCC[C@@H](C)O3)cc1 -4.32%
CCN1CCN(CCNC(=O)c2cc(Cl)c(NC(=O)C3=C(C)OCCS3)cc2OC)CC1 17.9%

— PubChem BioAssay AID687001 (Broad Institute, 2013)
